Values joined by “and” are separate entries in the source; they are usually repeats but may differ in a detail not shown here. Equal entries are not always repeated. The campaign covered roughly 2,000 compounds. About 20 (1%) were called active. No rule for the calls is given here. What follows is part of a selection rich in actives, with near analogues and random picks from the rest. Residues, ends and D or L forms follow the SMILES beside them.

The test deals with Cystic fibrosis transmembrane conductance regulator (Homo sapiens) (UniProt P13569). Nature of the test: correctors of F508del-CFTR surface localization, primary screen, imaging, HeLa, high-content microscopy, immunofluorescence (AID 1224864).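 Also: HeLa cells stably expressing F508del-CFTR stained with 3G11 antibody against NBD1.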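 As to plasma membrane CFTR intensity: mean immunofluorescence in a thin cell-margin band taken as plasma membrane.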 Conditions: PM immunofluorescence imaging, 24 h, at 10 µM, stronger effect = higher value, relative to vehicle wells set at 100; total CFTR intensity: measured here: total cellular F508del-CFTR signal.
Sequence of Cystic fibrosis transmembrane conductance regulator (Homo sapiens) (P13569 whole entry, looked up, stated change not applied): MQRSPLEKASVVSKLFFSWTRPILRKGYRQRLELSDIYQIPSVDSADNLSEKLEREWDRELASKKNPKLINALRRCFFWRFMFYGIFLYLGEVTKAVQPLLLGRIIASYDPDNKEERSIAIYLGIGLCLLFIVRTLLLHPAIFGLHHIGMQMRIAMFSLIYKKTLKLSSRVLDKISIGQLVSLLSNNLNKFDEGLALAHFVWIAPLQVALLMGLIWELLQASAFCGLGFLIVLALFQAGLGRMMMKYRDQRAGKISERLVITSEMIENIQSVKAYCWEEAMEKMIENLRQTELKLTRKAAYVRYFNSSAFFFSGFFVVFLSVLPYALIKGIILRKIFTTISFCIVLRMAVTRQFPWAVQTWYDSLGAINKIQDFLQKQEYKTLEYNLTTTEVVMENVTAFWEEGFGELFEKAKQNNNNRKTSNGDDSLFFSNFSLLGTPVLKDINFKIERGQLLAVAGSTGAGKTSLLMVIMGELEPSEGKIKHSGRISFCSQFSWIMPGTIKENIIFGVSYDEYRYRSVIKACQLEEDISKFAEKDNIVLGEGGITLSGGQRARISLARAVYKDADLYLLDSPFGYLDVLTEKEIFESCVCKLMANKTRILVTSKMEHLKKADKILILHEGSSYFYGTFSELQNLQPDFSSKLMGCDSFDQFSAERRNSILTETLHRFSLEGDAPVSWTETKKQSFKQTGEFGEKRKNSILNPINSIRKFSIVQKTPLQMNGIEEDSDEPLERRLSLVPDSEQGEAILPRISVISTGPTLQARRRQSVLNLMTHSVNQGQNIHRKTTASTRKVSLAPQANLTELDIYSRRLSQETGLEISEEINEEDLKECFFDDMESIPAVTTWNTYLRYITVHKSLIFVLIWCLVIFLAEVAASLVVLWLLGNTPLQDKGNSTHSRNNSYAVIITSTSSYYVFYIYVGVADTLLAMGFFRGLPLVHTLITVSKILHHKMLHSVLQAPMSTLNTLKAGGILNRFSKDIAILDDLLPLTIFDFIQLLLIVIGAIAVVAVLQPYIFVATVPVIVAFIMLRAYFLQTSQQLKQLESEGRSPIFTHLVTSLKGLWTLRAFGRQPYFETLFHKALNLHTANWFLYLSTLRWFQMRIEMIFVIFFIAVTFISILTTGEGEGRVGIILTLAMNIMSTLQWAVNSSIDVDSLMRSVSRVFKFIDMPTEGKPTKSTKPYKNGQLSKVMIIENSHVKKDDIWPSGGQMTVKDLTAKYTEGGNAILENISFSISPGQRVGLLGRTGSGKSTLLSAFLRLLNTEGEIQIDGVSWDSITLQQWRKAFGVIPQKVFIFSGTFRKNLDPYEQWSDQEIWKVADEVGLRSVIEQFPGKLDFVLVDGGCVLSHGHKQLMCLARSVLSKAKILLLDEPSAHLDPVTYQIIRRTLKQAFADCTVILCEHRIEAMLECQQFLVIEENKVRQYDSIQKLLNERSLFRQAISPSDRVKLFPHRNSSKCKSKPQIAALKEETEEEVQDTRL
For the compound `COc1ccc2c(c1OC)C(C1c3c(cc4c(c3OC)OCO4)CCN1C)OC2=O` (stereo not drawn), the plasma membrane CFTR intensity is 116% (inactive) and the total CFTR intensity came to 112%.
The corresponding values for `O=C(Oc1ccccc1)Oc1ccc2c(c1)oc(=O)c1ccccc12` are 120% (active) and 140%.
In the same order, the values of `Cc1ncoc1C(=O)N1CCCC(C(=O)c2ccc(-c3ccccc3)c(F)c2)C1` (stereo not drawn) are 82% (inactive) and 75%.
In the same order, the values of `COc1cccc(CC2CC(=O)N(c3ccc4c(C)cc(=O)oc4c3)C2=O)c1` (stereo not drawn) are 77% (inactive) and 83%.
For `CCOC(=O)C1C2C=CC3(CN(c4ccc(Cl)c(F)c4)C(=O)C13)O2` (stereo not drawn), the plasma membrane CFTR intensity was 84% (inactive) and the total CFTR intensity was 83%.
The corresponding values for `CCc1cccc2c1NC1(CCCC1)CC2C` (stereo not drawn) are 74% (inactive) and 89%.
In the same order, the values of `O=C(O)CCCN1C(=O)NC2NC(=O)NC21` (stereo not drawn) are 91% (inactive) and 95%.
The corresponding values for `CC1=CC(C)(C)N2C(=O)C3(NCCc4c3[nH]c3ccccc43)c3cc(C)cc1c32` (stereo not drawn) are 108% (active) and 129%.
Take `Cc1csc(N)n1`: the plasma membrane CFTR intensity is 86% (inactive) and the total CFTR intensity was determined as 87%.
In the same order, the values of `Cc1cc(C(=O)NC(CC(C)C)C(=O)O)cc(C)c1[N+](=O)[O-]` (stereo not drawn) are 73% (inactive) and 71%.
In the same order, the values of `O=C1C(=O)c2ccccc2C(O)=C1c1ccccc1F` are 70% (inactive) and 75%.
`CC(=O)NC(CC(C)C)C(=O)NC(Cc1ccccc1)C(N)=O` (stereo not drawn) (Ac-Leu-Phe-NH2; configuration not given here): the plasma membrane CFTR intensity was 91% (inactive) and the total CFTR intensity was determined as 94%.
In the same order, the values of `CC(NC(=O)c1cccnc1)C(=O)O` (stereo not drawn) are 75% (inactive) and 73%.
In the same order, the values of `CC(=O)N1c2ccccc2C(C)=CC1(C)C` are 80% (inactive) and 87%.
The corresponding values for `O=C(OCC1CCCN2CCCCC12)c1ccc2c(c1)OCO2` (stereo not drawn) are 85% (inactive) and 81%.
On to `O=C(NCc1ccc2c(c1)OCO2)c1ccc2c(c1)OCCO2`, for which the plasma membrane CFTR intensity is 80% (inactive) and the total CFTR intensity was determined as 80%.
The corresponding values for `N#C/C(C(N)=O)=c1/ccc2c(c1)N1C3=C(CCCC3)CC3CCCCC31N=2` (stereo not drawn) are 109% (active) and 123%.
The corresponding values for `Cn1nc(-c2ccc(Cl)cc2)nc2c(=O)n(C)c(=O)nc1-2` are 84% (inactive) and 86%.
Take `CCOC(=O)C(=O)Nc1ccc(Oc2ccccc2)cc1`: the plasma membrane CFTR intensity was 85% (inactive) and the total CFTR intensity came out at 84%.
For the compound `COc1cc(CNc2nnnn2C)ccc1OCc1ccc(F)cc1Cl`, the plasma membrane CFTR intensity was 79% (inactive) and the total CFTR intensity came out at 78%.
The corresponding values for `O=C(CCCCC(=O)NC1CCCC1)NC1CCCC1` are 90% (inactive) and 90%.
In the same order, the values of `Cc1ccc2occ(C(=O)c3ccco3)c(=O)c2c1` are 86% (inactive) and 90%.
In the same order, the values of `O=C1C=CC(=O)C(C2=C3C(=O)N(CCc4ccccc4)CC(=O)N3CCC2)=C1` are 108% (active) and 124%.
`Cc1cc(O)c(C(=O)Cc2csc(C)n2)c(O)c1`: the plasma membrane CFTR intensity is 110% (active) and the total CFTR intensity was found to be 127%.
In the same order, the values of `Cc1cccc(CN2CCN(C(c3ccccc3)c3ccc(Cl)cc3)CC2)c1` (stereo not drawn) are 92% (inactive) and 107%.
In the same order, the values of `CC1=C/C(=N\N=C2/NC(=O)C(CC(=O)Nc3ccccc3F)S2)CC(C)(C)C1` (stereo not drawn) are 65% (inactive) and 65%.
In the same order, the values of `O=C(Nc1cccc(-c2nc3ncccc3o2)c1)c1ccccc1` are 68% (inactive) and 72%.
Consider `CCOC(=O)Cn1c(C)cc(=O)c2ccccc21`, for which the plasma membrane CFTR intensity is 114% (inactive) and the total CFTR intensity stood at 113%.
Turning to `CCCCOc1cc(C(=O)NCCN(CC)CC)c2ccccc2n1`, the plasma membrane CFTR intensity is 105% (inactive) and 91% (inactive); the total CFTR intensity is 109% and 93%.
As to `CCOC(=O)C1=C(N)Oc2c(c(=O)[nH]c3ccccc23)C1c1ccccc1` (stereo not drawn), the plasma membrane CFTR intensity was 93% (inactive) and the total CFTR intensity was 96%.
Consider `CCOc1ccc(C(=O)NC(C)C2COc3ccccc3O2)cc1` (stereo not drawn), for which the plasma membrane CFTR intensity is 82% (inactive) and the total CFTR intensity was found to be 80%.
In the same order, the values of `CC(C)COC(=O)C1C(=O)CC(C)(O)C(C(=O)OCC(C)C)C1c1cccnc1` (stereo not drawn) are 93% (inactive) and 100%.
The corresponding values for `FC(F)(F)c1ccc(-c2noc(CN3CCCN(C4CCCCC4)CC3)n2)cc1` are 95% (inactive) and 100%.
In the same order, the values of `CC(=O)c1c[nH]c2ccc(C)cc2c1=O` are 83% (inactive) and 84%.
On to `Cn1cc(CN2CCC(C(=O)N3CCCCC3)CC2)c(-c2ccccc2F)n1`, for which the plasma membrane CFTR intensity was 79% (inactive) and the total CFTR intensity came out at 72%.
In the same order, the values of `COc1ccc(/C=N\NC(=O)CCc2c(C)n[nH]c2C)c(OC)c1OC` are 82% (inactive) and 77%.
In the same order, the values of `CC1(C)CC(c2csc(N)n2)CCO1` (stereo not drawn) are 90% (inactive) and 92%.
In the same order, the values of `CC(C)OC(=O)CC1C(=O)NCCN1C(=S)NC(=O)c1ccccc1Cl` (stereo not drawn) are 79% (inactive) and 80%.
Consider `Cn1c(=O)[nH]c(=O)c2c1nc(Br)n2CCCO`, for which the plasma membrane CFTR intensity is 81% (inactive) and the total CFTR intensity worked out at 84%.
In the same order, the values of `O=C(CCC1CCCN(C(=O)c2ccsc2)C1)NCc1ccc(F)c(F)c1` (stereo not drawn) are 81% (inactive) and 83%.
The corresponding values for `CC(COc1ccccc1)NC(C)C(O)c1ccc(O)cc1` (stereo not drawn) are 104% (active) and 121%.
In the same order, the values of `C[C@]12CC[C@@H]3c4ccc(O)cc4CC[C@H]3[C@@H]1CC[C@@H]2OC(=O)CCC(=O)O` are 78% (inactive) and 84%.
For the compound `Cc1cc(O)c2/c(=N/N)c(-c3csc(C)n3)coc2c1`, the plasma membrane CFTR intensity was 69% (inactive) and the total CFTR intensity worked out at 71%.
In the same order, the values of `C=CCC1(Cl)C(=O)C(Cl)=C(N2CCOCC2)C1(OC)OC` (stereo not drawn) are 77% (inactive) and 77%.

The record behind these values is PubChem BioAssay AID1224864 (Chung Lab, Department of Pediatrics, Emory University, 2016).
